# Reference: the OligoGym collection
# Target: KRBA1
# Assay: pooled miR-30 sensor sort-seq; sequence = guide strand
# Conditions: shRNA
row,Sequence,sensor-assay potency score (higher = more potent)
1,TTGGCTGCAACTCTGGGTCTTC,-0.346
2,TTCACTGTGTGATCTGTGGGGT,0.493
3,TTGTCTGCTGTCCAGTTCCTGG,-1.35
4,TAGAGGACAGCAGCTGCTGGGA,-1.32
5,TCTTCCATGTCCAAGCTCCAGG,-1.05
6,TTCTTCACTGTGTGATCTGTGG,-0.539
7,TTTGTCGGCAGTTTTGATGGGG,0.519
8,TTCTCCAGCTGAGAAACCGGGC,-0.802
9,TTGTCGGCAGTTTTGATGGGGA,-0.192
10,TCTCCAAACAAGAACTCTGGGA,-0.424
11,TCTGAGACCTAGAGTCTCCTGG,-0.0756
12,ATTTGATTGAATCTGAGCCAAG,-1.53

# Target: KRBA2
# Assay: as above
# Conditions: shRNA
row,Sequence,sensor-assay potency score (higher = more potent)
1,ATTGAGCTCATGAACAACCTGG,-0.217
2,TATAAGACAATAACTTCTTTGG,-0.185
3,TTTAGCTTCTTTAACTTCCTTT,0.674
4,TAACAAGACACTGACCACCTCA,0.174
5,TAAGACAATAACTTCTTTGGTG,0.507
6,TGTGTCTCTGTAGCAATCCTTT,-1.24
7,TTGAGCTCATGAACAACCTGGT,0.411
8,TTGCTGTTGTAACTTTTGCTTT,-1.09
9,TTGCTTTCTACTAACTTTGTTA,0.0117
10,TGAACTTGAACTCACCATCGGC,0.0582

# Target: KRCC1
# Assay: as above
# Conditions: shRNA
row,Sequence,sensor-assay potency score (higher = more potent)
1,TTAACCTCTCCTTTGTACCCAC,-0.366
2,TTAGAGACTACATCTCGGCTTT,0.863
3,TTTTTCTGAGAAACAGTCCCTC,-0.167
4,TTCTGTACTGACATGTACGGTT,-0.0449
5,TTTCTTAGAGACTACATCTCGG,-0.234
6,TTATCTGAGGAGAAGTGCTTGT,0.253
7,TTCTTGTTGATTAAAGTTCAGG,-0.822
8,TTCTCTTATGCTTAGACCGCTC,-0.386
9,TTGTTGATTAAAGTTCAGGGGT,-0.113
10,TTTCTGTACTGACATGTACGGT,-0.751
11,TTCTTAGAGACTACATCTCGGC,-0.216
12,TTGATGAGTACTGGTACTGTTA,-0.491

# Target: KRI1
# Assay: as above
# Conditions: shRNA
row,Sequence,sensor-assay potency score (higher = more potent)
1,TTGAGCTCTTCCTGCTTCTTTG,-1.32
2,TACTTTCCGCAGCTTCTCCAGC,-0.735
3,TTCTGCAGCAAACTGGAGCCGC,-0.837
4,TTTGTAAAAGTCCCGCTCCTGC,-0.976
